SMARCA2 activ: SMARCA2 (BRM) function activators, primary screen, cell-based, luminescence, high throughput; MG213 cells, MMTV-luciferase reporter, dexamethasone, overnight; activation, % at 9.1 µM; hit rate 1% among 370,000; in the data active means activation above about 7.8%;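 further: 0% = vehicle wells and 100% = reference activator wells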
ssDAF-12 act: S. stercoralis DAF-12 nuclear receptor activators, primary screen, cell-based, luminescence, HEK293, GRIP1 co-expression, lit1-tk-luc; HEK293 ssDAF-12/GRIP1 lit1-tk-luc reporter; % of 3 µM dafachronic acid response; activation, % at 6.8 µM; hit rate 1% among 370,000;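 active means activation above the mean over all tested compounds plus 3 SD, cut at about 0.9% in these data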;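 further: 0% = DMSO-only wells and 100% = 3 µM delta7-dafachronic acid wells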
DAX1 inh-1: DAX1 (NR0B1) inhibitors, primary screen, cell-based, HEK293, Gal4-DAX1, luciferase luminescence; Nuclear receptor subfamily 0 group B member 1 (Homo sapiens), P51843; HEK293 Gal4-DAX1 luciferase reporter; inhibition, % at 6.75 µM; hit rate 0.99% among 340,000;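 active means inhibition above the mean over all tested compounds plus 3 SD, cut at about 4.2% in these data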;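 further: 0% = DAX1-transfected cells with DMSO and 100% = empty-vector control cells with DMSO; inhibition shows as a rise in luminescence from relieved DAX1 repression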
Target sequence (P51843 207-470 limits assumed): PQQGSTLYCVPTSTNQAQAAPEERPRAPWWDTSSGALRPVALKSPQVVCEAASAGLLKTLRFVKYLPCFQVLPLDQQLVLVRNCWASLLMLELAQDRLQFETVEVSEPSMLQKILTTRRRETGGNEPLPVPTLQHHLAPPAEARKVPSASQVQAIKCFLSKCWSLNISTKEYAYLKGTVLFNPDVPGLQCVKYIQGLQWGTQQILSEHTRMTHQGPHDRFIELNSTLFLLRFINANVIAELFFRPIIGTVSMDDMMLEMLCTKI
hcDAF12 agonist: H. contortus DAF-12 nuclear receptor activators, primary screen, cell-based, luminescence, HEK293, lit1-tk-luc reporter. activation, % at 6.8 µM. HEK293 hcDAF-12 lit1-tk-luc reporter; 0% DMSO, 100% Δ7-dafachronic acid. hit rate 1.4% among 370,000;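 active means activation above the mean of all tested compounds plus 3 SD, cut at about 5.5% in these data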;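 further: 100% = response to 3 µM Δ7-dafachronic acid high control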
DAX1 inh-2: DAX1 (NR0B1) inhibitors on StAR promoter, primary screen, cell-based, luminescence, SF-1 (NR5A1), full-length DAX-1 | HEK293T StAR-luciferase reporter, SF-1/DAX-1 repression relief | inhibition, % at 6.8 µM | hit rate 1.1% among 370,000 | AID 652010, 2013;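 active means inhibition above the mean over all tested compounds plus 3 SD, cut at about 3.6% in these data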;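 further: 0% = DAX-1 cells with DMSO and 100% = cells lacking DAX-1 with DMSO; higher inhibition means more luminescence from relief of DAX-1 repression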
hgDAF-12 ag: H. glycines DAF-12 receptor agonists, primary screen, cell-based, luminescence, HEK293, GAL4 fusion, UAS-luciferase. hit rate 1.8% among 370,000. AID 687014, 2013. activation, % at 6.8 µM. HEK293 GAL4-hgDAF12 UAS-luciferase reporter, agonist luminescence; normalized to butyrate control;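 active means activation above a cutoff set at the mean of all screened compounds plus 3 SD, cut at about 10% in these data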;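 further: 0% = DMSO wells and 100% = sodium butyrate wells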
DAX1 inh confirm: DAX1 (NR0B1) inhibitors relieving SF-1 repression, confirmation, cell-based, luminescence, HEK293T, full-length DAX-1, SF-1 activated StAR promoter; shares compounds with DAX1 inh-2; AID 652134, 2013; HEK293T StAR-promoter luciferase reporter, SF-1/DAX-1 repression; hit rate 87% among 2,400; inhibition, % at 6.8 µM;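 active means inhibition above the average of every tested compound plus 3 SD, cut at about 3.8% in these data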;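 further: 0% = DAX-1 cells with DMSO and 100% = no DAX-1 control cells with DMSO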
SF1 mutant ctr: StAR reporter signal changes without DAX1, counter-screen for DAX1 inhibitor project, cell-based, luminescence, AF-2 mutant SF-1, transactivation. inhibition, % at 6.8 µM. shares compounds with DAX1 inh-2. hit rate 78% among 2,400. HEK293 StAR-luciferase, SF-1 AF2 mutant. AID 652136, 2013;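 active means inhibition above the mean of all tested compounds plus 3 SD, cut at about 3% in these data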;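 further: 0% = DAX-1 transfected cells with DMSO and 100% = cells without DAX-1 with DMSO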
* hit, by the source's call. Shown are actives, neighbours in structure and some others; about 4.8% of the full set was active somewhere.

O=[N+]([O-])c1ccc(C2=CSC3=NCCN23)cc1 was read as SMARCA2 activ -1, ssDAF-12 act -1, DAX1 inh-1 2, hcDAF12 agonist 0, DAX1 inh-2 0 and hgDAF-12 ag -1.
Screening Cc1ccc(NC(=O)c2ccco2)nc1 returned SMARCA2 activ 4, ssDAF-12 act 0, DAX1 inh-1 3, hcDAF12 agonist 4, DAX1 inh-2 8.0*, hgDAF-12 ag 12*, DAX1 inh confirm 8.7* and SF1 mutant ctr 6.8*.
CCOc1cccc(C2C(C(=O)c3ccc(C)o3)=C(O)C(=O)N2c2nnc(C)s2)c1 (stereo not drawn) was read as SMARCA2 activ -3, ssDAF-12 act -1, DAX1 inh-1 0, hcDAF12 agonist 1, DAX1 inh-2 6.5*, hgDAF-12 ag 2, DAX1 inh confirm 6.0* and SF1 mutant ctr 3.8*.
`CCOc1ccccc1N1CC(C(=O)NCCC2=CCCCC2)CC1=O` (stereo not drawn) gave SMARCA2 activ 7, ssDAF-12 act -1, DAX1 inh-1 2, hcDAF12 agonist 4, DAX1 inh-2 5.2*, hgDAF-12 ag 9, DAX1 inh confirm 4.1* and SF1 mutant ctr 3.3*.
For CCCN(CC(=O)Nc1ccccc1OC)C(=O)CCC(=O)c1ccc(Cl)s1 the results were SMARCA2 activ 0, ssDAF-12 act -2, DAX1 inh-1 -1, hcDAF12 agonist -1, DAX1 inh-2 0 and hgDAF-12 ag -1.
O=C(COC(=O)/C=C/c1ccc(Cl)cc1)NC1CCCCCC1 was read as SMARCA2 activ -3, ssDAF-12 act -1, DAX1 inh-1 0, hcDAF12 agonist -2, DAX1 inh-2 4.8*, hgDAF-12 ag 0, DAX1 inh confirm 3 and SF1 mutant ctr 1.
For CCc1ccc(NC(=O)N2CCCCCC2)cc1 the results were SMARCA2 activ 4, ssDAF-12 act 0, DAX1 inh-1 4, hcDAF12 agonist 4, DAX1 inh-2 5.2*, hgDAF-12 ag 4, DAX1 inh confirm 9.8* and SF1 mutant ctr 7.0*.
`Oc1ccc(N2CCN(Cc3c(-c4ccccc4)nc4ccccn34)CC2)cc1` gave SMARCA2 activ -3, ssDAF-12 act -1, DAX1 inh-1 -1, hcDAF12 agonist -2, DAX1 inh-2 -1 and hgDAF-12 ag 0.
For O=C(Nc1ccc(Cl)c(Cl)c1)N1CCCCCC1 the results were SMARCA2 activ 4, ssDAF-12 act 0, DAX1 inh-1 1, hcDAF12 agonist 0, DAX1 inh-2 5.3*, hgDAF-12 ag 7, DAX1 inh confirm 8.8* and SF1 mutant ctr 4.8*.
For CN1CCN(c2ccc(NC(=O)c3ccc(Br)o3)cc2)CC1 the results were SMARCA2 activ 5, ssDAF-12 act 0, DAX1 inh-1 1, hcDAF12 agonist 4, DAX1 inh-2 6.2*, hgDAF-12 ag 12*, DAX1 inh confirm 8.3* and SF1 mutant ctr 6.1*.
`C[C@@H]1CN([C@H](C)CO)S(=O)(=O)c2ccc(-c3ccc(C(=O)N(C)C)cc3)cc2O[C@H]1CN(C)C(=O)Cc1ccccn1` gave SMARCA2 activ -3, ssDAF-12 act -1, DAX1 inh-1 1, hcDAF12 agonist 1, DAX1 inh-2 0 and hgDAF-12 ag 1.
O=C(c1ccc(CS(=O)c2ccccc2Cl)o1)N1CCN(C2CCCCC2)CC1 (stereo not drawn) was read as SMARCA2 activ -3, ssDAF-12 act 0, DAX1 inh-1 1, hcDAF12 agonist -1, DAX1 inh-2 6.9*, hgDAF-12 ag -1, DAX1 inh confirm 5.8* and SF1 mutant ctr -5.
CNc1nnc(SCC(=O)c2cc(C)n(C3CC3)c2C)s1 was read as SMARCA2 activ 1, ssDAF-12 act -1, DAX1 inh-1 0, hcDAF12 agonist 3, DAX1 inh-2 5.0*, hgDAF-12 ag 5, DAX1 inh confirm 6.7* and SF1 mutant ctr 3.
For Cc1cc(C)c2nc(N3CCN(C(=O)c4ccco4)CC3)sc2c1 the results were SMARCA2 activ 4, ssDAF-12 act -1, DAX1 inh-1 2, hcDAF12 agonist -1, DAX1 inh-2 5.0*, hgDAF-12 ag 5, DAX1 inh confirm 4.4* and SF1 mutant ctr 2.
For CC(C)NC(=O)C1C(c2ccccc2)=Nc2ccccc2N1C(=O)c1ccc(C(F)(F)F)cc1 (stereo not drawn) the results were SMARCA2 activ -3, ssDAF-12 act 2.3*, hcDAF12 agonist 2, DAX1 inh-2 -1 and hgDAF-12 ag 3.
`Nc1ccc(Oc2ccc3nc(-c4ccccc4)c(-c4ccccc4)nc3c2)cc1` gave SMARCA2 activ 0, ssDAF-12 act -1, DAX1 inh-1 -1, hcDAF12 agonist 0, DAX1 inh-2 -1 and hgDAF-12 ag 2.
For c1ccc(CN=C2NN=C(c3ccccc3)CS2)cc1 the results were SMARCA2 activ 2, ssDAF-12 act 1, DAX1 inh-1 0, hcDAF12 agonist 2, DAX1 inh-2 2 and hgDAF-12 ag 9.
`CC(Sc1nnc(-c2ccccc2F)o1)C(=O)Nc1ccc(N2CCOCC2)cc1` (stereo not drawn) gave SMARCA2 activ 2, ssDAF-12 act -1, DAX1 inh-1 -1, hcDAF12 agonist 1, DAX1 inh-2 1 and hgDAF-12 ag 1.
`O=C(O)c1ccc(-c2nnc(-c3ccccc3)o2)cc1` gave SMARCA2 activ 5, ssDAF-12 act 1.0*, DAX1 inh-1 2, hcDAF12 agonist 5, DAX1 inh-2 1 and hgDAF-12 ag 8.
For Cc1cc(NC(=O)COc2ccc3ccccc3c2Br)no1 the results were SMARCA2 activ 6, ssDAF-12 act -1, DAX1 inh-1 1, hcDAF12 agonist 3, DAX1 inh-2 6.0*, hgDAF-12 ag 9, DAX1 inh confirm 5.6* and SF1 mutant ctr 6.0*.
Screening CSCCC(C(=O)NCc1ccccc1)n1c(Cc2cc(F)cc(F)c2)nc2ccccc21 (stereo not drawn) returned SMARCA2 activ -2, ssDAF-12 act -1, hcDAF12 agonist 0, DAX1 inh-2 0 and hgDAF-12 ag 4.
Cc1ccc(OCC(=O)Nc2ccc3c(c2)OCO3)c(C)c1 was read as SMARCA2 activ -1, ssDAF-12 act -1, DAX1 inh-1 1, hcDAF12 agonist 4, DAX1 inh-2 6.5*, hgDAF-12 ag 13*, DAX1 inh confirm 7.2* and SF1 mutant ctr 5.7*.
CC1CCN(c2c(NCc3ccc(C(=O)N4CCN(C5CCCCC5)CC4)cc3)c(=O)c2=O)CC1 was read as SMARCA2 activ -1, ssDAF-12 act -1, DAX1 inh-1 -1, hcDAF12 agonist 1, DAX1 inh-2 2 and hgDAF-12 ag -1.
For COCC(=O)N1[C@H](CO)[C@@H](c2ccc(-c3cccnc3)cc2)[C@H]1CN(C)S(=O)(=O)c1ccccc1[N+](=O)[O-] the results were SMARCA2 activ 1, ssDAF-12 act -1, hcDAF12 agonist 0, DAX1 inh-2 0 and hgDAF-12 ag -3.
